Bioassay records: PubChem, Buhrlage Lab, Dana-Farber Cancer Institute and Novartis Institutes for BioMedical Research (Cambridge, Mass)
Most compounds without a hit are left out; they make up all but 11% or so of the library.
USP28 block: inhibitors of human USP28 deubiquitinase. purified USP28, Ub-rhodamine cleavage fluorescence, 30 min. inhibition, % at 25 µM. 47,000 tested, 3% active
OTUD3 block: human OTUD3 deubiquitinase inhibition; purified OTUD3, Ub-rhodamine fluorescence, 2 h; 47,000 tested, 0.7% active; inhibition, % at 25 µM; AID 1645858; Q5T2D3
Target sequence (Q5T2D3 whole entry, looked up): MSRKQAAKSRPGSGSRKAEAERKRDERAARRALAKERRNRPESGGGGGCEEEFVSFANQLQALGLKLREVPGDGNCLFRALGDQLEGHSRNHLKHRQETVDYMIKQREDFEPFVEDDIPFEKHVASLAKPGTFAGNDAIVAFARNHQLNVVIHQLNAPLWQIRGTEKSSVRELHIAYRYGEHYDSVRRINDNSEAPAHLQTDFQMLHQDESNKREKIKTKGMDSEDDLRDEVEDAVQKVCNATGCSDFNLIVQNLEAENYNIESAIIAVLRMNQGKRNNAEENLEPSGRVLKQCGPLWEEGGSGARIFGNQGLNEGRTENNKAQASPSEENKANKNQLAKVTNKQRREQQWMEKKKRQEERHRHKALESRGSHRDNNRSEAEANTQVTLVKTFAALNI
USP30 inh: human USP30 deubiquitinase inhibition; 47,000 tested, 5.3% active; inhibition, % at 25 µM; purified USP30, Ub-rhodamine cleavage fluorescence; Q70CQ3
USP17 block: blocks human USP17 ubiquitin-rhodamine cleavage; purified USP17, Ub-rhodamine cleavage fluorescence, 3 h; 47,000 tested, 6.5% active; inhibition, % at 50 µM; A8MUK1
Starred values were filed as active, the others as inactive; . = no result shown. No stated cut-off is given here; in the data, active means inhibition above about 30%; inactive means the rest.

SMILES	USP28 block	OTUD3 block	USP30 inh	USP17 block
O=C(NCc1ccccc1Cl)c1ccc2cn[nH]c2c1	55*	2	0	-2
Cc1nnc(SCC(=O)Nc2ccc3[nH]c(=O)[nH]c3c2)n1-c1ccccc1	2	-2	-13	34*
Cc1cc(=O)n2[nH]c(C3CCCCN3C(=O)c3ccncc3)cc2n1 (centres undefined)	.	-2	.	-4
Cc1cc(-c2ccc(S(=O)(=O)NC3CC3)s2)on1	3	-3	3	-5
O=C(Nc1cccc(OC(=O)c2ccc(Cl)cc2)c1)c1ccc(Cl)cc1	4	3	-3	63*
COc1cc(-c2noc(-c3ccccc3C)n2)ccc1OCC(=O)NC(C)C	9	17	33*	21
Cc1nn(CC(=O)Nc2ccc(Br)c3cccnc23)c(=O)c2ccccc12	15	0	14	65*
CSc1ncn(-c2nc(N(C)C)nc(N3CCCCCC3)n2)n1	26	7	18	5
C[C@]12C(=O)N(Cc3ccco3)CC(=O)N1CC(c1ccc(Cl)cc1)c1c2[nH]c2ccccc12 (some centres undefined)	3	-2	-51	31*
Cc1cc(-c2ccc(S(=O)(=O)NCc3ccc(Cl)cc3)s2)on1	59*	3	59*	77*
O=C(/C=C/c1ccc(OCc2ccccc2)cc1)N1CCN(C(c2ccccc2)c2ccccc2)CC1	-18	-6	-27	-14
COc1cc2c(cc1OC)CN(C(=O)CCS(=O)(=O)c1ccc(Cl)cc1)CC2	-4	-20	-70	32*
CC(C)[C@H]1CC[C@@]2(CO2)[C@H]2C(=O)OCC(C(=O)O)=C[C@H]12	71*	55*	64*	73*
Cc1ccc(CNC(=O)c2ccc(N3CCC(C)CC3)c([N+](=O)[O-])c2)cc1	-20	-7	-1	-7
CCc1cc(=O)n(CC(=O)Nc2cc(C)ccc2OC)c(N2CCOCC2)n1	27	37*	59*	36*
O=C(Cn1c(=O)n(Cc2ccncc2)c(=O)c2ncccc21)Nc1ccccc1	3	5	-1	-1
COc1cc2c(cc1OC)C(COc1ccccc1OC)N(C(=O)c1ccc3ccccc3c1)CC2 (centres undefined)	4	1	-31	52*
O=S(=O)(c1ccccc1)c1cnc2ccc(F)cc2c1N1CCOCC1	7	6	-4	-1
Cc1ccc(-c2nnc(NC(=O)c3ccco3)o2)cc1C	49*	1	15	-6
Cc1ccc(CNC(=O)Cn2cnc3c(cnn3-c3cccc(Cl)c3)c2=O)cc1	61*	6	9	1
CCC(C)c1ccc(NC(=O)CN(C=C2NC(=O)c3ccccc3N2)CC)cc1 (centres undefined)	-3	-2	10	1
O=S(=O)(Cc1nnc(-c2ccccc2C(F)(F)F)o1)c1ccc(Cl)cc1	-11	-4	-2	68*
CC(=O)O[C@@H]1OC(=O)[C@](C)(C(C)=O)[C@@H]1C	11	17	33*	39*
COc1ccccc1/C=C/C(=O)Nc1nc2n(n1)C(c1ccc(Cl)cc1)CC(=O)N2 (centres undefined)	23	37*	39*	44*
O=C(c1ccc(-n2cccn2)nc1)N1CCCCC1	-1	-5	3	-4
SMILES	USP28 block	OTUD3 block	USP30 inh	USP17 block
O=C(Nc1ccc(-c2nccs2)cc1)c1ccc(F)cc1Cl	3	-4	-17	22
C[C@]12CN(Cc3ccc(F)cc3)C[C@H]1NC(=O)c1ccccc1C2=O	11	0	8	8
O=C(CCCn1c(=O)c2ccccc2n(Cc2cc(=O)n3ccccc3n2)c1=O)NCc1ccco1	-1	1	-4	-2
CCOc1ccc(-c2nc(Cn3nnc(C(=O)Nc4ccccc4C)c3C)c(C)o2)cc1	17	17	43*	.
CCOc1ccc(C2C3=C(CCCC3=O)Nc3nc4ccccc4n32)cc1OC (centres undefined)	4	-6	-3	-1
COc1ccccc1NC(=O)c1cc(S(=O)(=O)N2CCCc3ccccc32)ccc1F	0	10	11	43*
COc1ccc(-c2nc(-c3ccc(=O)[nH]c3)no2)c(C)c1	-36	-17	-155	-45
CC(C)Oc1ccc(C(=O)CN2C(=O)COc3ccccc3C2=O)cc1Cl	27	14	30	11
CNC(=O)[C@@]12CCC3(CCN(C(=O)c4cc(C)on4)CC3)[C@@H]1CN(C(C)=O)C2	12	18	13	7
NC(=O)CNC(CNC(CC(=O)O)C(=O)O)C(=O)O (centres undefined)	2	0	0	0
Cc1cc(-c2ccc(C)c(S(=O)(=O)N3CC(=O)Nc4ccccc43)c2)on1	26	-3	9	47*
Cc1cc(C(=O)COc2ncnc3sccc23)c(C)n1CC1COc2ccccc2O1 (centres undefined)	-29	-39	-120	.
